Results from PubChem BioAssay.
The source made the active and inactive calls.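 The calls were made as follows, unless noted: active = visually confirmed hit in the image check and inhibition above 20%; inconclusive = visually confirmed hit but inhibition not above 20%; inactive = no visual hit in the image check.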

What was measured:
[1] = inhibitors of TNFa-induced NFkB p65 translocation, primary screen, imaging, HUVEC, MLSMR starter and 10KST1 sets (AID 438;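 active = inhibition above 20% together with a positive visual image hit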;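 also: compound added about 3h40 before a 20 min TNFalpha stimulation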;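 as to inhibition: signal is the nuclear over cytoplasmic p65 intensity ratio per well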); details: HUVEC TNFa-induced p65 nuclear translocation; cell count: measured here: nuclei count (cytotoxicity indicator), at 2.08 µM; inhibition: at 2 µM, stronger effect = higher value, 0% TNFa-plus-vehicle, 100% no-TNFa wells
[2] = reduction of polyQ htt aggregates in cells – imaging, exon1htt(103Q)mCFP cells, high-content imaging, primary screen (AID 483;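 active = visual image review flags a hit and inhibition of aggregation exceeds 20%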;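 also: compound exposure lasted 3 days before fixation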;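 as to nuclei count: percent of the per-plate median nuclei count of sample wells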); details: exon1htt(103Q)mCFP cell line, aggregate imaging, at 2 µM; inhibition of aggregation: stronger effect = higher value; nuclei count: measured here: cell count, toxicity
[3] = endothelial E-selectin expression blockers – imaging, HUVEC, immunofluorescence, MLSMR starter and 10KST1 sets, primary screen (AID 487); details: HUVEC TNFalpha-induced E-selectin immunofluorescence imaging, at 2 µM; inhibition: stronger effect = higher value; nuclei count: measured here: cell number, toxicity;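 as to inhibition: signal is fraction of cell area covered by stained E-selectin grains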;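 as to nuclei count: 100% = median nuclei count of all wells on the same plate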
[4] = target: Voltage-gated potassium channel subunit beta-2 (Rattus norvegicus) (UniProt P62483); experiment: inhibitors of rat Kvbeta2 reductase activity – biochemical, NADPH fluorescence, primary screen (AID 622;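 active = fluorescence slope higher than the sample average by over 3 SD, cut at about -0.22 in these data, passing the limit was not always enough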;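 also: slope of raw intensity against log time taken from 70 to 1610 s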); details: recombinant KvBeta, 4-cyanobenzaldehyde reduction, at 10 µM, stronger effect = higher value
[5] = target: Voltage-gated potassium channel subunit beta-2 (Rattus norvegicus) (UniProt P62483); experiment: enhancers of rat Kvbeta2 NADPH turnover – biochemical, NADPH fluorescence, primary screen (AID 623;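 active = NADPH fluorescence slope more negative than the mean of all samples by about 3 SD, 99.7% confidence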;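 also: fluorescence intensity change per second fitted from 20 to 320 s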); details: Recombinant KvBeta, NADPH fluorescence decrease slope, 10 min; at 10 µM; stronger effect = lower value
[6] = target: Alpha-2C adrenergic receptor (Homo sapiens) (UniProt P18825); experiment: compounds altering alpha2C-coupled GIRK flux – cell-based, HEK293 alpha2C/GIRK1/2, thallium flux, primary screen (AID 624;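 active = fluorescence slope after compound addition differing from the mean of all screened samples at 99.7% confidence, in either direction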;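 also: slope of fluorescence ratio to pre-addition baseline per second over 15 to 24 s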); details: thallium flux BTC fluorescence, at 10 µM, actives lie on both sides
[7] = blockers of RIG-like receptor reporter activation – cell-based, Sendai virus stimulus, luciferase, 10K MLSCN set, TLR/RLR signaling modifier project, primary screen (AID 602276;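 active = inhibition at or above 50% at 10 µM; inactive = inhibition below 50%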;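 also: firefly luciferase from ISG56 promoter only with Renilla not read in this screen; 0% = Sendai virus plus DMSO and 100% = medium plus DMSO without virus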); details: HEK293 RL24 IRF3 luciferase reporter, at 10 µM, stronger effect = higher value
[8] = TLR3 IRF3 reporter activation blockers – cell-based, poly I:C stimulus, luciferase, 10K MLSCN set, primary screen (AID 602277;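 active = inhibition of the reporter signal at or above 50%; inactive = inhibition below 50%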); details: HEK293-TLR3 RL24 IRF3 luciferase reporter, at 10 µM, stronger effect = higher value

Alpha-2C adrenergic receptor (Homo sapiens), sequence (P18825 whole entry, looked up): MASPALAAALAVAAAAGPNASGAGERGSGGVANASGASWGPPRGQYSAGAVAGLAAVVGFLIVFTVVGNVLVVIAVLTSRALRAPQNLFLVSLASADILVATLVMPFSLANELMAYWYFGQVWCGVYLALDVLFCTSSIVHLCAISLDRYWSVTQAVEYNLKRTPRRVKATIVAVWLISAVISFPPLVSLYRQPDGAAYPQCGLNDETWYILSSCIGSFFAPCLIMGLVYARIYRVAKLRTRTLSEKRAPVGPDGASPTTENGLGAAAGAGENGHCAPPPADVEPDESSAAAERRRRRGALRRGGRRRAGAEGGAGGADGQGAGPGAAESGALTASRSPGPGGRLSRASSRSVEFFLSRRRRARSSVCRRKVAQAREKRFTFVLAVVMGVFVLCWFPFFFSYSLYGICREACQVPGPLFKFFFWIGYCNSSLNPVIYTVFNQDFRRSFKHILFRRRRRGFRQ
Voltage-gated potassium channel subunit beta-2 (Rattus norvegicus), sequence (P62483 whole entry, looked up): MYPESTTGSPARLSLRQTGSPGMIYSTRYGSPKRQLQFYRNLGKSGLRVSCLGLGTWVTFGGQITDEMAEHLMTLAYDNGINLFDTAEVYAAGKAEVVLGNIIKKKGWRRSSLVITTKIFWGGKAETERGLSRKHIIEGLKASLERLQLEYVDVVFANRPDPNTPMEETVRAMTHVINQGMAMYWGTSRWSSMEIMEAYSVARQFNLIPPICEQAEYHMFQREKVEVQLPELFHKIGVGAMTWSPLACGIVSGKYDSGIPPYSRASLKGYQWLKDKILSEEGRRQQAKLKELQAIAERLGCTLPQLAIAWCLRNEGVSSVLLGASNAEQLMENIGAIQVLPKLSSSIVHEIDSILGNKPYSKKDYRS

SMILES	cell count [1]	inhibition [1]	inhibition of aggregation [2]	nuclei count [2] [%]	inhibition [3]	nuclei count [3] [%]	fluorescence slope [4]	NADPH fluorescence slope [5]	slope [6]	inhibition [7]	inhibition [8]
COCCN(CCOC)C(=O)c1sc2nc(-c3ccccc3)cn2c1C	752	-10.7% (inactive)	-5.6% (inactive)	119	-55.5% (inactive)	127	-0.39 (inactive)	-9.4e-06 (inactive)	0.00336 (inactive)	9.08% (inactive)	7.03% (inactive)
CCn1c(SCC(=O)N2CCN(c3ccc(Cl)cc3)CC2)nc2ccccc2c1=O	324	8.1% (inactive)	19.7% (inactive)	83.7	-184% (inactive)	102	-0.545 (inactive)	4e-05 (inactive)	0.00578 (inactive)	-8.17% (inactive)	-12.7% (inactive)
O=C1c2ccccc2C(=O)N1CCCn1nnc(-c2ccc(N3CCOCC3)cc2)n1	319	-8.2% (inactive)	28% (inactive)	111	-80.5% (inactive)	109	-0.619 (inactive)	-1.3e-05 (inactive)	0.00347 (inactive)	15.2% (inactive)	21.3% (inactive)
CCCCn1c(SCC(=O)NCc2ccccc2)nc2ccc(N3CCOCC3)cc2c1=O	372	4.3% (inactive)	10.3% (inactive)	89	-28% (inactive)	110	-0.351 (inactive)	2.2e-06 (inactive)	0.00561 (inactive)	-6.72% (inactive)	5.47% (inactive)
CC1(C)CN=C(N2CCN(c3ncnc4sc5c(c34)CCCC5)CC2)S1	395	4.1% (inactive)	-0.4% (inactive)	80.5	-28.7% (inactive)	113	-0.379 (inactive)	-4.9e-05 (inactive)	0.0035 (inactive)	6.95% (inactive)	5.35% (inactive)
CC1Cc2ccccc2N1C(=O)c1cnsn1 (centres undefined)	623	-4.5% (inactive)	-10.5% (inactive)	103	-138% (inactive)	111	-0.489 (inactive)	-0.000237 (inactive)	0.00637 (inactive)	-9.05% (inactive)	-3.1% (inactive)
CCOc1ccc(N(C(C)C(=O)NC2CCCCCC2)S(C)(=O)=O)cc1 (centres undefined)	355	2.7% (inactive)	-10.8% (inactive)	109	-40.2% (inactive)	107	-0.342 (inactive)	-4e-05 (inactive)	0.00764 (inactive)	3.76% (inactive)	19.7% (inactive)
CC(=O)N1CCN(c2ccc(NC(=O)c3ccc(C(C)(C)C)cc3)cc2)CC1	816	7.3% (inactive)	-7.5% (inactive)	97.8	-186% (inactive)	135	-0.494 (inactive)	-4e-05 (inactive)	0.00554 (inactive)	-19.2% (inactive)	-42.5% (inactive)
OC(CN1CCOCC1)Cn1c(-c2cccc(Cl)c2)nc2ccccc21 (centres undefined)	500	-2.9% (inactive)	-7.7% (inactive)	108	-39.6% (inactive)	112	-0.598 (inactive)	1.9e-05 (inactive)	0.00704 (inactive)	10.2% (inactive)	32.2% (inactive)
COc1ccc(OC)c2[nH]c(=O)c(CCNC(=O)CC(C)C)cc12	325	-12.8% (inactive)	2% (inactive)	91.9	62.7% (active)	89.8	-0.508 (inactive)	-4.7e-05 (inactive)	0.00505 (inactive)	-1.86% (inactive)	2.61% (inactive)
O=C1NCC(COCc2ccccc2)O1 (centres undefined)	432	-3% (inactive)	21% (inactive)	87.4	25.1% (inactive)	102	-0.496 (inactive)	-5.3e-05 (inactive)	0.00525 (inactive)	8.89% (inactive)	21% (inactive)
CC(C)c1nnc(NC(=O)Cc2cccs2)s1	640	3.4% (inactive)	8.9% (inactive)	114	-47.3% (inactive)	105	-0.513 (inactive)	-1.8e-05 (inactive)	0.00736 (inactive)	0.388% (inactive)	22.9% (inactive)
Cc1ccc(CC2SC(=O)NC2=O)cc1Cl (centres undefined)	790	10.4% (inactive)	-3% (inactive)	97.9	0% (inactive)	119	-0.488 (inactive)	-5.4e-05 (inactive)	0.00487 (inactive)	10.2% (inactive)	12% (inactive)
COc1ccc(S(=O)(=O)Nc2ccc(S(=O)(=O)N3CCCCC3)cc2)cc1OC	444	-4.8% (inactive)	-3.5% (inactive)	110	-34.6% (inactive)	99.1	-0.459 (inactive)	-4.3e-05 (inactive)	0.00325 (inactive)	5.56% (inactive)	29.1% (inactive)
